Data on eight molecules can be found in PubChem BioAssay (NCI).

A short description of the test: NCI Yeast Anticancer Drug Screen. Data for the wt1 strain (AID 149).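 Further: 0% = growth of vehicle-treated wt1 cultures.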 Particulars: S. cerevisiae wt1 strain (SPY 50644) growth inhibition, hits give high values. The method, then: Growth inhibition of yeast strains with defined genetic alterations is measured as a screen for potential anti-cancer activity. Selected strains with alterations in DNA damage repair or cell cycle control were exposed to compounds and growth inhibition was measured relative to vehicle treated controls. The strain used in this assay is wt1

Each structure is given as a SMILES string. Compounds without any hit were thinned out: in the full panel of roughly 79,000, 15% have a hit. Unmarked numbers belong to inactive results. Activity calls are given as the source filed them. No stated cut-off is given here; in the data, active means growth inhibition above about 70%; inactive means the rest.

With `Fc1ccc(Nc2ccc3ccccc3c2)cc1`, the growth inhibition by setting is: (at 1.2 µM) -1%; (at 3.7 µM) 0%; (at 11.0 µM) -2%; (at 33.0 µM) 21%; (at 100.0 µM) 41%.
In the same order, the values of `Nc1ccc(S(=O)(=O)Nc2nc3c(c(=O)[nH]2)CCCC3)cc1` are 5%, 31%, 93% (active), 99% (active) and 100% (active).
Turning to `C=COC(=O)N[C@H]1CCc2cc(OC)c(OC)c(OC)c2-c2ccc(SC)c(=O)cc21`, the growth inhibition runs as follows: (at 1.2 µM) -2%; (at 3.7 µM) -2%; (at 11.0 µM) -3%; (at 33.0 µM) -2%; (at 100.0 µM) 18%.
Regarding `CCN(CC)CCNc1ccc2nc(C)n3c4ccc(OC)cc4c(=O)c1c23`, the growth inhibition was 27% (at 1.2 µM); 21% (at 3.7 µM); 28% (at 11.0 µM); 15% (at 33.0 µM); 21% (at 100.0 µM).
Take `Oc1ccc(N=Nc2ccc(Cl)cc2)cc1`: the growth inhibition reads like this: (at 1.2 µM) -2%; (at 3.7 µM) 7%; (at 11.0 µM) 52%; (at 33.0 µM) 99% (active); (at 100.0 µM) 99% (active).
For the molecule `CO[C@@]1([C@@H](Cl)c2ccccc2)C(=O)N(C)/C(=C\c2ccccc2)C(=O)N1C`, the growth inhibition is, setting by setting: (at 1.2 µM) 0%; (at 3.7 µM) 0%; (at 11.0 µM) -2%; (at 33.0 µM) -1%; (at 100.0 µM) -1%.
With `COc1cc2oc3ccccc3c(=O)c2cc1CSc1ccccc1N`, the growth inhibition by setting is: (at 1.2 µM) -1%; (at 3.7 µM) -1%; (at 11.0 µM) -1%; (at 33.0 µM) -2%; (at 100.0 µM) 0%.
Consider `CN(C)CCCn1c2c3ccccc3ccc2c2oc(=O)c3ccccc3c21`, for which the growth inhibition reads like this: (at 1.2 µM) -10%; (at 3.7 µM) -7%; (at 11.0 µM) 26%; (at 33.0 µM) 84% (active); (at 100.0 µM) 97% (active).
